Data reported in the supplement of paper PMC11482750.
± gives the standard deviation of the averaged measurements.

The targets below were run with CCCCCC(C)=O [2-heptanone] (assay: control-subtracted net OSN firing rate; higher = stronger neuronal activation). Settings: odorant dilution (vol/vol): 1/100.
Experimental: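 Single sensillum recordings from olfactory sensory neurons. The neurons sit in the maxillary palp or antennal sensilla of D. melanogaster (wild type, mutants, or at1 empty-neuron lines expressing Or42a homologs or the A181D S307P mutant) and of four Scaptomyza species. Each odorant was given as a 1 s pulse from 20 µl loaded on filter paper at 1:100 vol/vol, diluted in mineral oil (γ-hexalactone in DMSO). Spikes were counted in a 0.5 s window starting 0.2 s after onset, background was subtracted, the count was doubled, and the mean solvent-control response was subtracted.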

Q: For S. flava pb3a-like, which “control-subtracted net OSN firing rate” value is on record?
A: 133 ± 40 spikes/s

Q: How did the “control-subtracted net OSN firing rate” value turn out when Canton-S (D. melanogaster) pb3b was run?
A: 16.3 ± 24 spikes/s

Q: Which “control-subtracted net OSN firing rate” value does the source give for S. montana pb3b-like here?
A: -2 ± 6.5 spikes/s

Q: How did the “control-subtracted net OSN firing rate” value turn out when S. flava pb2b-like was run?
A: -1 ± 14 spikes/s

Q: How did the “control-subtracted net OSN firing rate” value turn out when Canton-S (D. melanogaster) pb3a was run?
A: 5.67 ± 5.5 spikes/s

Q: Which “control-subtracted net OSN firing rate” value does the source give for Canton-S (D. melanogaster) pb2b here?
A: 0.286 ± 11 spikes/s

Q: S. hsui pb3b-like was tested. Which “control-subtracted net OSN firing rate” value did it give?
A: -6.67 ± 5.9 spikes/s

Q: How did the “control-subtracted net OSN firing rate” value turn out when S. hsui pb2b-like was run?
A: 8.67 ± 16 spikes/s

Q: Which “control-subtracted net OSN firing rate” value does the source give for S. hsui pb3a-like here?
A: 148 ± 31 spikes/s

Q: Which “control-subtracted net OSN firing rate” value does the source give for S. pallida pb1b-like here?
A: -9 ± 13 spikes/s

Q: With S. flava pb2a-like as the target, how does the “control-subtracted net OSN firing rate” value read?
A: 7.33 ± 3.7 spikes/s

Q: Which “control-subtracted net OSN firing rate” value does the source give for S. montana pb3a-like here?
A: 97.3 ± 25 spikes/s

Q: With S. pallida pb3a-like as the target, how does the “control-subtracted net OSN firing rate” value read?
A: 115 ± 19 spikes/s

Q: Which “control-subtracted net OSN firing rate” value does the source give for S. montana pb1a-like here?
A: 64.7 ± 19 spikes/s

Q: How did the “control-subtracted net OSN firing rate” value turn out when S. pallida pb3b-like was run?
A: -7.67 ± 13 spikes/s

Q: S. montana pb2b-like was tested. Which “control-subtracted net OSN firing rate” value did it give?
A: 8 ± 10 spikes/s

Q: How did the “control-subtracted net OSN firing rate” value turn out when S. hsui pb1b-like was run?
A: -8.33 ± 8 spikes/s

Q: Which “control-subtracted net OSN firing rate” value does the source give for S. pallida pb2b-like here?
A: 26.3 ± 7.8 spikes/s

Q: S. flava pb1a-like was tested. Which “control-subtracted net OSN firing rate” value did it give?
A: 104 ± 19 spikes/s

Q: How did the “control-subtracted net OSN firing rate” value turn out when S. flava pb1b-like was run?
A: -22 ± 27 spikes/s

Q: With S. montana pb2a-like as the target, how does the “control-subtracted net OSN firing rate” value read?
A: 7 ± 13 spikes/s

Q: With S. montana pb1b-like as the target, how does the “control-subtracted net OSN firing rate” value read?
A: -12.3 ± 22 spikes/s

Q: Which “control-subtracted net OSN firing rate” value does the source give for S. hsui pb2a-like here?
A: 8.67 ± 6.3 spikes/s

Q: Which “control-subtracted net OSN firing rate” value does the source give for Canton-S (D. melanogaster) pb1a here?
A: 161 ± 48 spikes/s

Q: Which “control-subtracted net OSN firing rate” value does the source give for S. pallida pb1a-like here?
A: 95.7 ± 29 spikes/s

Q: Which “control-subtracted net OSN firing rate” value does the source give for Canton-S (D. melanogaster) pb2a here?
A: 3.71 ± 7.3 spikes/s

Q: S. pallida pb2a-like was tested. Which “control-subtracted net OSN firing rate” value did it give?
A: 7.67 ± 6.6 spikes/s

Q: For S. flava pb3b-like, which “control-subtracted net OSN firing rate” value is on record?
A: -8.67 ± 26 spikes/s

Q: With Canton-S (D. melanogaster) pb1b as the target, how does the “control-subtracted net OSN firing rate” value read?
A: -10 ± 9.1 spikes/s

Q: For S. hsui pb1a-like, which “control-subtracted net OSN firing rate” value is on record?
A: 136 ± 22 spikes/s
